Screening data from PubChem BioAssay.
This is a sample that favours compounds with a hit; in the whole collection about 1% have one here.
Sa ugtP lethal = compounds lethal to S. aureus RN4220 ugtP deletion mutant | OD600 growth, 16 h | growth inhibition, % (test concentration not listed) | 0.54% of 330,000 active; in the data active means growth inhibition above about 68%
PriA SSB inh = blocks PriA binding to SSB C-terminal tail; AlphaScreen SSBct-PriA binding, biotinylated peptide; 0.6% of 430,000 active; AID 1272365; inhibition, % at 33 µM; in the data active means inhibition mostly above about 37%, no sharp cut-off; inactive means mostly below about 20%
Sa RN4220 lethal = S. aureus RN4220 growth inhibition; OD600, 16 h; inhibition, % (concentration not given with the values); 0.33% of 330,000 active; AID 1259311; in the data active means inhibition above about 85%
A number is an active result; 0 = inactive; - = no result given.

SMILES	Sa ugtP lethal	PriA SSB inh	Sa RN4220 lethal
CCN(CC)S(=O)(=O)c1ccc(NC(=S)NC(=O)C(C)C)cc1	0	0	0
COc1ccc(-c2c(C)oc3ccc(C)cc23)cc1	84	0	0
O=C(Nc1ccc2cn[nH]c2c1)c1cc(-n2cccn2)ccn1	-	0	-
COC(=O)c1ccc(C(=O)Nc2nnc(-c3cc(C)n(C)n3)o2)cc1	-	95.0	-
COc1ccc(-c2coc3c(C)c4oc(=O)c(CC(=O)O)c(C)c4cc23)cc1	100.2	0	92.8
CCC(=NNC(=O)c1ccccc1)c1c(O)n(Cc2ccccc2)c(=O)[nH]c1=O	-	0	-
CCOCC(=O)Nc1ccc2c(c1)N(C(=O)C(C)C)CCC2	-	0	-
CC1CCN(c2cc(N3CCOCC3)c([N+](=O)[O-])cc2F)CC1	0	0	0
O=C(Cn1cncn1)N1CC(S(=O)(=O)C2CCCCC2)C1	-	0	-
O=C(Nc1ccc(-c2ccc3nnc(-c4ccccn4)n3n2)cc1)C1CCCC1	-	0	-
COc1ccc(OC)c(-c2cc(C(=O)NC[C@@H](c3ccco3)N(C)C)n(C)n2)c1	-	0	-
Cc1ccc([N+](=O)[O-])cc1S(=O)(=O)N1CCN(c2cccc(Cl)c2)CC1	-	0	-
Cc1nn(C)c(C(=O)NN=Cc2ccncc2)c1Cl	-	0	-
N#Cc1cccc(C(=O)N2CCC(CSCc3ccco3)CC2)c1	-	0	-
Cc1ccn(-c2ccc(Nc3ccc(NC(=O)c4c(F)cccc4Cl)cc3)nn2)n1	-	39	-
COc1ccccc1NC(=O)CSc1ccc(NC(=O)c2ccccc2)nn1	-	0	-
CCCCC(NC(=O)Cc1c(C)c2cc3c(-c4ccccc4)coc3c(C)c2oc1=O)C(=O)O (stereo not drawn)	99.5	0	98.5
Cc1oc2ccc(OCc3ccc(F)cc3Cl)cc2c1C(=O)OC(C)C	-	0	-
O=C1C(Nc2ccccc2)=C(N2CCCCC2)C(=O)c2ccccc21	0	0	0
Cc1ccn(-c2ccc(Nc3ccc(NC(=O)c4ccccc4Br)cc3)nn2)n1	-	35	-
O=C(COc1ccc(Br)cc1Br)Nc1cccc(O)c1	-	0	-
Cc1ccc(S(=O)(=O)Nc2ccc(S(=O)(=O)N3CCOCC3)cc2)cc1[N+](=O)[O-]	0	0	0
O=C(NN=Cc1cccc(Oc2ccccc2)c1)c1ccccc1Br	99	0	0
On1c(-c2ccccc2)nc2ccccc21	0	0	0
Cn1nccc1C(=O)N=c1sc2cccc(Cl)c2n1C	-	0	-
SMILES	Sa ugtP lethal	PriA SSB inh	Sa RN4220 lethal
Cc1cc(C)n(-c2ccc(=O)n([C@@H](C)C(=O)Nc3ccccc3-c3ccc(=O)n(C)n3)n2)n1	-	0	-
C=CC[n+]1ccc(/C=C2\C=Cc3cc(C)ccc3N2CC)c2ccccc21	93	-	92
CN(C)c1cccc(C(=O)N2CCC(CSCc3ccco3)CC2)c1	-	29	-
CCOC(=O)N1CCN(C(=O)CSc2nc3c(c(=O)n2-c2ccc(Br)cc2)SCC3)CC1	-	0	-
CCOC(=O)C1=C(C)OC(N)=C(C#N)C12C(=O)N(C)c1ccccc12 (stereo not drawn)	0	0	90.5
CC1CCc2nc(NC(=O)c3cccc(C(F)(F)F)c3)sc2C1 (stereo not drawn)	-	0	-
O=C(NCc1cncc(-c2cccs2)c1)c1ccc(-n2cccc2)cc1	-	0	-
Nc1nnc(-c2ccc([N+](=O)[O-])o2)s1	92	0	98
O=C(Nc1ccc(-c2ccc3nnc(-c4ccncc4)n3n2)cc1)c1ccccc1Cl	-	0	-
CCOc1ccccc1NC(=O)CN1C(=O)[C@@]2(SCC(=O)N2c2ccc(F)cc2)c2ccccc21	-	0	-
Cc1cccc(C(=O)NNC2=C(C(=O)C(F)(F)F)CCC2)c1O	98	0	99
COc1ccc2cc(/C=C3\SC(=S)NC3=O)c(N3CCOCC3)nc2c1	90	0	89
CCCCNC(=O)c1sc(=S)n2c1[nH]c(=O)c1ccccc12	82.0	0	0
CO[C@@H](CNC(=O)NCc1cccc2ccccc12)c1ccc(Cl)s1	-	0	-
Cc1cc(NC(=O)Cc2ccc([N+](=O)[O-])cc2)n(-c2nc(-c3ccc(F)cc3)cs2)n1	-	0	-
COc1cc(NS(=O)(=O)c2ccc(NC(=O)CSc3nc(N)cc(N)n3)cc2)nc(OC)n1	-	0	-
CC(C)(C)C(=O)CSc1ncnc2c1cnn2Cc1ccccc1	0	0	0
CCN1CCN(Cc2ccc(NC(=O)c3cc(NC(=O)C(=O)c4c[nH]c5ccccc45)cc(OC)c3)cc2C(F)(F)F)CC1	0	0	0
O=[N+]([O-])/C=C/c1cn(Cc2ccc(Cl)cc2)c2ccccc12	0	0	90
C#CCN1C(=O)C2(C(C#N)=C(N)OC(C)=C2C(=O)OCc2ccccc2)c2ccccc21 (stereo not drawn)	0	0	0
O=C(CCn1ccc(=O)[nH]c1=O)NCc1cc(-c2ccccc2F)on1	-	0	-
CCCCCC1CCC(c2ccc(C(N)=NO)cc2)CC1 (stereo not drawn)	-	0	-
CC1CCN(c2cc(N3CCOCC3)c(F)cc2[N+](=O)[O-])CC1	0	58	0
C=CCNc1nc(C(=O)OCC(=O)c2ccc(F)cc2)cs1	0	46	0
O=C1NC(=O)C2(Cc3ccccc3N3CCCC32)C(=O)N1c1ccccc1 (stereo not drawn)	0	0	0
SMILES	Sa ugtP lethal	PriA SSB inh	Sa RN4220 lethal
Cn1nnnc1Sc1ccc([N+](=O)[O-])cc1Cl	0	0	0
COc1cccc(N2CCN(c3ncnc4c3[nH]c3ccc(F)cc34)CC2C)c1 (stereo not drawn)	0	42.1	0
O=Nc1c2nc3ccccc3n(O)c-2c2ccccc12	90	-	0
CCOC(=O)Nc1ccc2c(c1)N(C(=O)c1cccs1)CC2	-	0	-
CN(C)S(=O)(=O)c1ccc(C(=O)NCCn2ccc(C(F)(F)F)n2)cc1	-	0	-
FC(F)(F)c1ccc(C=NN2CCN(Cc3ccccc3)CC2)cc1	0	0	0
COc1ccc(NC(N)=Nc2nc(CSc3ccc(C)cc3)cc(=O)[nH]2)cc1	-	0	-
Cc1ccc(N2CC(C(=O)NCCCn3ccnc3)CC2=O)cc1 (stereo not drawn)	0	0	0
Cc1ccc(N2CC(NC(=O)NCCCn3ccnc3)CC2=O)cc1C (stereo not drawn)	-	51.0	-
O=[N+]([O-])c1cc(F)c(N2CCc3ccccc3C2)cc1N1CCCC1	-	0	-
Cc1ccc(C[n+]2ccccc2)cc1	0	0	0
COc1ccc(CCNC(=O)C(=O)NCc2ccccc2Cl)cc1OC	-	0	-
Cc1nc(-c2ccc(N3CCN(C(=O)c4ccc(Cl)s4)CC3)nc2)no1	-	0	-
O=C(NCCc1ccccc1)c1ccc2c(=O)[nH]c3c(C(=O)NCC4CCCO4)sc(=S)n3c2c1 (stereo not drawn)	-	0	-
CN(C)c1oc(-c2ccc(OCc3ccccc3)cc2)nc1C#N	0	0	0
CCN1C(=S)NC2CC1(C)Oc1ccc(Br)cc12 (stereo not drawn)	-	0	-
O=C(Nc1ccc(-c2ccc3nnc(-c4ccccn4)n3n2)cc1)c1ccc(Cl)nc1	-	0	-
CCC(/C=C1\Sc2ccc(OC)cc2N1CCO)=C\c1sc2ccc(OC)cc2[n+]1CCO	96.4	0	99.0
O=C(Nc1ccc(F)c(F)c1)C(=O)N1CCC(Cc2ccccc2)CC1	-	0	-
COC(=O)N1CCc2ccc(F)cc2C1C(=O)Nc1nccc(C)n1 (stereo not drawn)	-	0	-
Cc1ccc(S(=O)(=O)N2[C@@H](c3ccc(C(C)(C)C)cc3)C(C(=O)O)=CC[C@H]2c2cccc(Cl)c2)cc1	0	0	0
CC(C)C1OC(=NC(=O)Nc2ccc(Cl)c(Cl)c2)NC1=O (stereo not drawn)	-	0	-
